Values without a mark were called inactive. Inconclusive results are not listed. The source made the active and inactive calls. Unless noted, the call rests on the fitted dose curve; in most records, active means well fitted curve in the direction sought with a large enough effect; inconclusive means small, poorly fitted or top-dose-only effect, or another doubt; inactive means no such curve, though single readings can be large; an effect the other way counts as inactive or inconclusive.
What was measured:
[1] = molecular target: Lysosomal acid glucosylceramidase (Homo sapiens) (UniProt P04062); test: Glucocerebrosidase-p2 (AID 348; in the data active means potency below about 10 µM; further: potency means the concentration at half of the fitted maximal effect); conditions: purified GBA, blue fluorogenic substrate, 40 min
Lysosomal acid glucosylceramidase (Homo sapiens), sequence (P04062 whole entry, looked up): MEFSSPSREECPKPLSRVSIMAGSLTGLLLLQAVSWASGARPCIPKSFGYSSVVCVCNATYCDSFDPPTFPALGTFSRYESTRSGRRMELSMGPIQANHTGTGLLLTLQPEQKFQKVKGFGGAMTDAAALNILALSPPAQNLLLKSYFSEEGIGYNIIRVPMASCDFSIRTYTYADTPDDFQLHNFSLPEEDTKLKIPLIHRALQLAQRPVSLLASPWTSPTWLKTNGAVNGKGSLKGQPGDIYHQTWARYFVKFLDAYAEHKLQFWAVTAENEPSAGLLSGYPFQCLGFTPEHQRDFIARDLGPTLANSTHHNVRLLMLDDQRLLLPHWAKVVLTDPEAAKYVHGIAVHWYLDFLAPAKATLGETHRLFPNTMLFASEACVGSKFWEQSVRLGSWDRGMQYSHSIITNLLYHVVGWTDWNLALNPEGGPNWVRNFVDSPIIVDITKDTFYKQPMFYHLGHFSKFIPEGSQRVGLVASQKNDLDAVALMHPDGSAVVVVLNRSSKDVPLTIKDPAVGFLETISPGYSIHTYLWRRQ
Procedure, shortened: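 Normal human glucocerebrosidase (0.2 nM) with blue fluorogenic substrate (80 uM final) in citrate/phosphate pH 5.9 with 10mM sodium taurocholate, 0.01% tween-20; 40 min RT, NaOH/glycine stop; fluorescence Ex 365/Em 440; AC50 from a titration from 0.6 nM upwards.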

[2] = AP1 Signaling Pathway (AID 357; active means well fitted curve in either direction with a large enough effect, not every such curve was filed as active; further: on the % scale 0 is the no-effect control and ±100 the full control effect); conditions: ME-180 AP-1-bla reporter, EGF-induced, beta-lactamase ratio, 5 h; at 7.69 µM (top of the series) unless noted
Procedure, shortened: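 AP-1-bla ME-180 cells with beta-lactamase reporter under AP-1 response element, stimulated with EC50 EGF; compounds titrated, 5 hours at 37 degrees Celsius. CCF4 read at 460/530 nm ratio; positive and negative modulators judged by AC50.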

[3] = molecular target: Cytochrome P450 1A2 (Homo sapiens) (UniProt P05177); test: p450-cyp1a2 (AID 410; calls by dose curve; further: potency means the concentration at half of the fitted maximal effect)
Cytochrome P450 1A2 (Homo sapiens), sequence (P05177 whole entry, looked up): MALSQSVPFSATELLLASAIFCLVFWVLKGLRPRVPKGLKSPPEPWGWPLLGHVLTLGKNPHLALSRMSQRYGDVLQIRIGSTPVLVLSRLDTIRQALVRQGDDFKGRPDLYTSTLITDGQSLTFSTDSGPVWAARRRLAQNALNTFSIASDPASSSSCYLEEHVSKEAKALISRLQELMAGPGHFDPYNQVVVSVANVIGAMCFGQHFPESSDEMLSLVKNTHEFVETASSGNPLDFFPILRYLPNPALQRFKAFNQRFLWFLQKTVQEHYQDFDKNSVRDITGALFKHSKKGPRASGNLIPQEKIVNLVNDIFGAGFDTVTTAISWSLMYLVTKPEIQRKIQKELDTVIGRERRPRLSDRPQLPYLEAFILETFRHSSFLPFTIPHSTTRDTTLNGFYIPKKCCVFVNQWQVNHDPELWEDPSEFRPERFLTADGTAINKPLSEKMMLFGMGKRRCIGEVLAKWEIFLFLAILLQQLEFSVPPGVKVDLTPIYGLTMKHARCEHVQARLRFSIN
Procedure, shortened: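 Read-out is luminescence from luciferin produced by CYP1A2 demethylation of Luciferin-ME (100uM, at Km). Detection reagent stopped the 60 min NADPH-dependent reaction; signals were normalized to 57 uM furafylline.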

[4] = NFAT Signaling Pathway (AID 444; active means well fitted curve in either direction with a large enough effect, not every such curve was filed as active;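 further: carbachol stimulus at about its EC50 of 1 µM final; on the % scale 0 is the no-effect control and ±100 the full control effect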); conditions: Jurkat NFAT-bla M1, carbachol, beta-lactamase ratio, 5 h; at 7.69 µM (top of the series) unless noted
Procedure, shortened: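 Jurkat cells carrying an NFAT-driven β-lactamase reporter and co-transfected muscarinic M1 receptor were treated with compound plus carbachol (1 uM final, an EC50 level) for 5 h at 37 °C. CCF4 loading followed for 1 h at RT; 460/530 nm ratio gave %activity.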

[5] = Stat Signaling Pathway (AID 446; active means well fitted curve in either direction with a large enough effect, not every such curve was filed as active;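 further: ME-180 cervical cancer cells given 40 pM IL-6 alongside compound; SIE-controlled beta-lactamase reporter measured as 460/530 nm FRET emission ratio; on the % scale 0 is the no-effect control and ±100 the full control effect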); conditions: ME-180 SIE beta-lactamase reporter, IL-6 stimulated, 5 h; at 7.69 µM (top of the series) unless noted
Procedure, shortened: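 Overnight-plated ME-180 cells bearing a STAT Inducible Element beta-lactamase reporter; 5 h co-exposure to compound and 40 pM IL-6; values normalized to 300 pM IL-6 and 125 nM JAK inhibitor controls.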

[6] = molecular target: Glucocorticoid receptor (Homo sapiens) (UniProt P04150); test: GR-GFP Redistribution (AID 450;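 active means compounds whose dose series gives a full or clear partial fitted curve of increased nuclear translocation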; further: potency means the concentration at half of the fitted maximal effect); conditions: U2OS GR-GFP nuclear translocation, laser cytometry, 2 h
Glucocorticoid receptor (Homo sapiens), sequence (P04150 whole entry, looked up, the tested form may be a part): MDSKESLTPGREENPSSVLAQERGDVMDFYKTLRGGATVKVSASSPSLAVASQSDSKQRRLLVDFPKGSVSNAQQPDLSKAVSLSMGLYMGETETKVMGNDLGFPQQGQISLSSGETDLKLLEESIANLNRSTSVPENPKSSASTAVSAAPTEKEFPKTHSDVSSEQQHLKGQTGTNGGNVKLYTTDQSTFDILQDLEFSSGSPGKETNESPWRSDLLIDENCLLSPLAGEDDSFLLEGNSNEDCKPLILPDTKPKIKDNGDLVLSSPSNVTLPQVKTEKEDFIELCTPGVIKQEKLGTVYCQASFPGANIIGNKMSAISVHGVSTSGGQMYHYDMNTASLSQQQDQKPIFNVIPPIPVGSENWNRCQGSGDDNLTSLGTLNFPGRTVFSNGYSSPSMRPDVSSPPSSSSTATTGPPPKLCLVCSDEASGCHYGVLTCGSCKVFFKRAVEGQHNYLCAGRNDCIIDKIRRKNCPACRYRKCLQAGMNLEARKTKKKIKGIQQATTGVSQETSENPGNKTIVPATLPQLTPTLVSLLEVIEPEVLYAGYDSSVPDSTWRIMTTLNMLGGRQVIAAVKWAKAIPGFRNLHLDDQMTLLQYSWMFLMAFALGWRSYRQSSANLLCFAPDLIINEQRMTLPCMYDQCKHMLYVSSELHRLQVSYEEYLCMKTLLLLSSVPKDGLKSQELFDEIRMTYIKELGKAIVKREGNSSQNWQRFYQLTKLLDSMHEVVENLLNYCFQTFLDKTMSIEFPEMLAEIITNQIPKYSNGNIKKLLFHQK

[7] = molecular target: Glucocorticoid receptor (Homo sapiens) (UniProt P04150); test: GR-EFC Redistribution (AID 451; calls by dose curve; further: potency means the concentration at half of the fitted maximal effect); conditions: CHO-K1 GR-EFC translocation, beta-gal luminescence, 2 h
Procedure, shortened: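 CHO-K1 cells stably expressing nuclear-localized β-gal enzyme acceptor and GR fused C-terminally to the enzyme donor fragment; ligand-driven nuclear translocation restores β-gal by complementation. Compounds titrated up to 46 uM final, 2 h at 37 °C; luminescence read.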

[8] = molecular target: 3',5'-cyclic-AMP phosphodiesterase 4B (Homo sapiens) (UniProt Q07343); test: qHTS Assay for Inhibitors of PDE-IV (AID 607; active means well fitted activation curve with a large enough effect in the main read-out, with a control signal flat, not every such curve was filed as active; further: % of control where 0% means no effect)
3',5'-cyclic-AMP phosphodiesterase 4B (Homo sapiens), sequence (Q07343 whole entry, looked up): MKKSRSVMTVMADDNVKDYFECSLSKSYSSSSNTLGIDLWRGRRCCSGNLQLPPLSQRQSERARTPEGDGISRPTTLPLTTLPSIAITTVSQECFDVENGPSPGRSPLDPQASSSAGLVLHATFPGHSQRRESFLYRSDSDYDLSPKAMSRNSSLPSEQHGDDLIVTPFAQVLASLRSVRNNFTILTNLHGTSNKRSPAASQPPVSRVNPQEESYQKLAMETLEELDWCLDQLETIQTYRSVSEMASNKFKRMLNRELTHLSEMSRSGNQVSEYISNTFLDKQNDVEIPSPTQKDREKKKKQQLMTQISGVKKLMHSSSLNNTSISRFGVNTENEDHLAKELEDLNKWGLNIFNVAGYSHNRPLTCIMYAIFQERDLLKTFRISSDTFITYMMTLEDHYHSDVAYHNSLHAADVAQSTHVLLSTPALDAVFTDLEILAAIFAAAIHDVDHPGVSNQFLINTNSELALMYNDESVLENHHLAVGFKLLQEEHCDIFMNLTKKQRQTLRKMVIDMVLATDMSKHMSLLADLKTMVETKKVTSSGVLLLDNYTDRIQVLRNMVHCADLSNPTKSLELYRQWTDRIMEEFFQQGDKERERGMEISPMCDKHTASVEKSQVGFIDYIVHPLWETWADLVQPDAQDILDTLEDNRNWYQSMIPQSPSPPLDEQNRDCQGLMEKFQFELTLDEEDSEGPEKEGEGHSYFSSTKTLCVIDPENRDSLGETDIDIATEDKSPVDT
Procedure, shortened: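 Live HEK293 cells with a modified cyclic nucleotide-gated (CNG) channel report intracellular cAMP via membrane-potential dye fluorescence (ex 535/em 590 nm). Endogenous PDE-IV was targeted. Compounds were tested at up to 22.9 uM final; RO 20-1724 100 uM served as control.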

[9] = molecular target: Cytochrome P450 3A4 (Homo sapiens) (UniProt P08684); test: qHTS Assay for Inhibitors and Substrates of Cytochrome P450 3A4 (AID 884); further: potency means the concentration at half of the fitted maximal effect; nearly all actives have a fitted effect of over 50% in size
Cytochrome P450 3A4 (Homo sapiens), sequence (P08684 whole entry, looked up): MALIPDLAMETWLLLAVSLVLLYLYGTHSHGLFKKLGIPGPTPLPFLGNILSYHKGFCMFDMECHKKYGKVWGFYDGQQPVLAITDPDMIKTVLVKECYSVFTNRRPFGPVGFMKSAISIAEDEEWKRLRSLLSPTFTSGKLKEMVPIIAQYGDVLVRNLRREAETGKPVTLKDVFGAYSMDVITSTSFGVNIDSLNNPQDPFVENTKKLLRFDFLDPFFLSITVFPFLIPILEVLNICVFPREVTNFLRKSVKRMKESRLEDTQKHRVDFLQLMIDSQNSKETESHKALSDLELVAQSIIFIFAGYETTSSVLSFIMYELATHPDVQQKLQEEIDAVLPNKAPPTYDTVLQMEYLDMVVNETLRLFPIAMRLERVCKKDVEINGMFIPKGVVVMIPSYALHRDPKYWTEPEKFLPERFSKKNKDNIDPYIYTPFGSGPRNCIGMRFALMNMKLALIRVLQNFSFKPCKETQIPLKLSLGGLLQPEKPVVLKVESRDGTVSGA
Procedure, shortened: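 Luminescent readout of luciferin produced by CYP3A4 (20 nM) dealkylation of Luciferin-PPXE, 25 uM (its KM). NADPH-driven reaction ran 60 min at RT after 10 min compound preincubation; data scaled to 57 uM ketoconazole as 100% inhibition.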

[10] = molecular target: Cytochrome P450 3A4 (Homo sapiens) (UniProt P08684); test: qHTS Assay for Activators of Cytochrome P450 3A4 (AID 885); further: nearly all actives have a fitted effect of over 65% in size
Procedure, shortened: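 Using 20nM recombinant human CYP3A4 in potassium phosphate (200mM), substrate Luciferin-PPXE at 25uM, luminescent luciferin detection followed a 60-min RT NADPH reaction; data scaled to 57 uM ketoconazole.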

[11] = molecular target: Cytochrome P450 2D6 (Homo sapiens) (UniProt P10635); test: qHTS Assay for Inhibitors and Substrates of Cytochrome P450 2D6 (AID 891); further: potency means the concentration at half of the fitted maximal effect; nearly all actives have a fitted effect of over 60% in size
Cytochrome P450 2D6 (Homo sapiens), sequence (P10635 whole entry, looked up): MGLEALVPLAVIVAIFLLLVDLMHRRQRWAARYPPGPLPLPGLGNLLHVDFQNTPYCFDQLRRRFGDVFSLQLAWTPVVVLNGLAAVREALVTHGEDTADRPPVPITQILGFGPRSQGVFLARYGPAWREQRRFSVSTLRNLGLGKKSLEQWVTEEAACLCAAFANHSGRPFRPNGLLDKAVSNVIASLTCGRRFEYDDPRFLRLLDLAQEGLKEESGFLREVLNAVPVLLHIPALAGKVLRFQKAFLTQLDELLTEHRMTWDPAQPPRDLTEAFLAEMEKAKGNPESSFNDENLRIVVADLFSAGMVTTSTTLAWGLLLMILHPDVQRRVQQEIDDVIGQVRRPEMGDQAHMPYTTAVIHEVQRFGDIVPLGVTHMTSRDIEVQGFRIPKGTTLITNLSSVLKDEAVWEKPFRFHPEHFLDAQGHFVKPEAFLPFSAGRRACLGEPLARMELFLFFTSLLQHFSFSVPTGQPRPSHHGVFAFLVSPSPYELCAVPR
Procedure, shortened: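 Luminescent read-out of luciferin formed by 5 nM human CYP2D6 demethylating 30 uM Luciferin-ME EGE (Km level) over 60 min at room temperature after NADPH regeneration addition. Data normalized to full inhibition by 1.43 uM quinidine.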

[12] = molecular target: Cytochrome P450 2C19 (Homo sapiens) (UniProt P33261); test: qHTS Assay for Inhibitors and Substrates of Cytochrome P450 2C19 (AID 899); further: potency means the concentration at half of the fitted maximal effect; nearly all actives have a fitted effect of over 60% in size
Procedure, shortened: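 NADPH-dependent conversion of Luciferin-H EGE (10uM, at KM) by 5nM enzyme in 50mM KPO4, 60 min at 37C following 10 min compound preincubation. Stopped with luciferin detection buffer; luminescence read after 20 min.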

[13] = qHTS Assay for Identification of Small Molecule Agonists for Hypoxia Response Element Signaling Pathway (AID 914; active means well fitted activation curve with a large enough effect in the signal ratio, with a control signal flat, not every such curve was filed as active; the % refers to the signal ratio; further: potency means the concentration at half of the fitted maximal effect; on activation: % of control where 0% means no effect); conditions: ME-180 (cervical carcinoma) HRE-bla reporter, beta-lactamase ratio, CoCl2, 17 h; activation: stronger effect = higher value
Procedure, shortened: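 qHTS titration; ME-180 HRE-bla cells; EC50 CoCl2 co-treatment, 17 h at 37 degrees Celsius; CCF4 dye, ex 405nm, em 460nm and 530nm; %Activity from ratio; AC50.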

[14] = molecular target: Dual specificity protein kinase CLK4 (Homo sapiens) (UniProt Q9HAZ1); test: qHTS Assay for Inhibitors of CDC-like Kinase 4 (Kinase-Glo Assay) (AID 1770); further: nearly all actives have a fitted effect of over 65% in size; further: potency means the concentration at half of the fitted maximal effect
Dual specificity protein kinase CLK4 (Homo sapiens), sequence (Q9HAZ1 whole entry, looked up): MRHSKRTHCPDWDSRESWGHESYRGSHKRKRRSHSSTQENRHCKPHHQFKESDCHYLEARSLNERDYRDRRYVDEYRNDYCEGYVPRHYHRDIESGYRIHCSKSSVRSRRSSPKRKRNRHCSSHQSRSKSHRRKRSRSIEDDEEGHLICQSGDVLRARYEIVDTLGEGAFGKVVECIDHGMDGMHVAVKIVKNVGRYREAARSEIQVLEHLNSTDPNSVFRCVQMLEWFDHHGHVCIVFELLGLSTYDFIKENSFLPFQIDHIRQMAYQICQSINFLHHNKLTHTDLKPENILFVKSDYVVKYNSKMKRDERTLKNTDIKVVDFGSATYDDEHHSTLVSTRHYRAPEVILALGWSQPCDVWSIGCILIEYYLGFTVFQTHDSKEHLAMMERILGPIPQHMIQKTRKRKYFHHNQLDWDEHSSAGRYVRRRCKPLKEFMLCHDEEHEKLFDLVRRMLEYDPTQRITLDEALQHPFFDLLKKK
Procedure, shortened: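 25 nM Clk4 with 100 uM RS repeat peptide and 1 uM ATP (final) in Tris pH7.5, 10 mM MgCl2, 4.5 h at room temperature. Remaining ATP measured by Kinase-Glo luciferase luminescence.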

[15] = molecular target: Dual specificity protein kinase CLK4 (Homo sapiens) (UniProt Q9HAZ1); test: qHTS Assay for Inhibitors of CDC-like Kinase 4 (ADP-Glo Assay) (AID 1771); further: nearly all actives have a fitted effect of over 70% in size; further: potency means the concentration at half of the fitted maximal effect
Procedure, shortened: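 In this ADP-Glo format, 1 uM ATP and 100 uM RS peptide served as substrates for 25 nM Clk4 in Mg2+/EGTA/DTT/Triton buffer; reactions ran 1 hr at room temperature before luminescent ADP quantification.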

[16] = molecular target: Ubiquitin carboxyl-terminal hydrolase 1 (Homo sapiens) (UniProt O94782); test: Inhibitors of USP1/UAF1: Pilot qHTS (AID 504865);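 further: rhodamine fluorescence freed from ubiquitin-rhodamine substrate followed over time; top concentration of the series differs between compounds; on the % scale 0 is the no-effect control and ±100 the full control effect; nearly all actives have a fitted effect of over 35% in size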
Ubiquitin carboxyl-terminal hydrolase 1 (Homo sapiens), sequence (O94782 whole entry, looked up): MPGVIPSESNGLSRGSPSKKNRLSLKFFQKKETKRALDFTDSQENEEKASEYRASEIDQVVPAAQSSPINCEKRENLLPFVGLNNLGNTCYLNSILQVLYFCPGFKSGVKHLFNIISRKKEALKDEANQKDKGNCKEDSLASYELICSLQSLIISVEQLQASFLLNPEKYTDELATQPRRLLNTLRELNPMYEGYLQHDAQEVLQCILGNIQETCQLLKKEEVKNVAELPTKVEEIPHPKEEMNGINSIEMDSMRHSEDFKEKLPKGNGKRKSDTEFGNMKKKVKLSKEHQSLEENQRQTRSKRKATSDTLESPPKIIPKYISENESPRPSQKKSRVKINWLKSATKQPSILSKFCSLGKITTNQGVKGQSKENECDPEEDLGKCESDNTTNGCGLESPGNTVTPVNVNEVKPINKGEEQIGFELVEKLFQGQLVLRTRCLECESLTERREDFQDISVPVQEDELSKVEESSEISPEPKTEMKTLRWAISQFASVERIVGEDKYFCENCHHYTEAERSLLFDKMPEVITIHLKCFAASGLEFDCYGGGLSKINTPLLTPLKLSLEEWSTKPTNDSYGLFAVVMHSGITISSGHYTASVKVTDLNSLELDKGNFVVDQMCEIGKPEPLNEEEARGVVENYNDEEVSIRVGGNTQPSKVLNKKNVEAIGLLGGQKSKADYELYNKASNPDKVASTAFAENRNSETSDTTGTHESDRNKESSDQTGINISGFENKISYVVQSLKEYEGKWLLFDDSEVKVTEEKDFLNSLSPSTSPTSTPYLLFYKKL
Procedure, shortened: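 USP1/UAF1 complex at 1 nM preincubated 15 min at room temperature with compound, then Ub-Rho substrate added at 150 nM final. Fluorescence (480/540 nm) read kinetically in 50 mM HEPES pH 7.8, 0.5 mM EDTA, 1 mM TCEP, 0.1 mg/ml BSA, 0.01% Tween-20.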

[17] = Primary qHTS for small molecule stabilizers of the endoplasmic reticulum resident proteome: Secreted ER Calcium Modulated Protein (SERCaMP) assay (AID 1508630); further: on the % scale 0 is the no-effect control and ±100 the full control effect
Procedure, shortened: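 The SH-SY5Y reporter protocol was run at 3 concentrations up to 38.3 uM (primary) or 11 concentrations (follow-up): 16 h compound, 100 nM thapsigargin for 4 h, then extracellular luciferase luminescence.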

[18] = molecular target: Mitogen-activated protein kinase 10 (Mus musculus) (UniProt Q61831); test: JNK3 AlphaScreen Assay (AID 530; active means well fitted curve in either direction with a large enough effect, not every such curve was filed as active)
Procedure, shortened: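 Biotinylated GST-cJun(1-79) served as substrate for JNK3 in HepG2 lysates stimulated with IL-1beta and TNF-alpha. ATP was 10 uM final, pH 7.6. Ser73 phosphorylation was quantified by AlphaScreen (680 nm excitation).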

Row | Structure (SMILES) | Potency [1] | activity change, negative = inhibition [2] | Potency [3] | activity change, negative = inhibition [4] | activity, negative = inhibition [5] [%] | Potency [6] [µM] | Potency [7] [µM] | Potency [8] | Potency [9] | Potency [10] | Potency [11] | Potency [12] | activation [13] [%] | Potency [14] | Potency [15] | Potency [16] | outcome [17] | Potency [13] | Potency [18]
1 | COc1ccc2[nH]cc(CCNc3cc(-c4ccccc4C)ncn3)c2c1 | > 11.4 µM | -2.94% | 1 µM (active) | -8.49% | -6.58 | > 46 | > 46 | inactive | 5.01 µM (active) | inactive | 7.94 µM (active) | 7.94 µM (active) | -7.71 | 25.1 µM (active) | 15.8 µM (active) | inactive | inactive |  | 
2 | Cn1cc(-c2nc3cnc(N4CCNCC4)nc3n(-c3ccccc3)c2=O)c2ccccc21 | > 11.4 µM | 22.4% | 15.8 µM (active) | 24.6% |  | > 9.22 | > 46 | inactive |  | inactive |  |  |  | inactive | inactive | inactive | inactive | 3.98 µM (active) | 
3 | COc1cccc(-c2nc(N(C)Cc3ccco3)c3ccccc3n2)c1 | > 11.4 µM | -7.73% | 0.316 µM (active) |  | -9.79 | > 46 | > 46 |  |  | inactive | 5.01 µM (active) |  |  | 12.6 µM (active) | 12.6 µM (active) |  | inactive |  | inactive
4 | COc1ncc2nc(-c3ccccc3)c(=O)n(C3CC3)c2n1 | > 11.4 µM | -10.7% |  | 7.49% | -13.4 | > 9.22 | > 46 | inactive |  |  |  |  |  | inactive | inactive | inactive | inactive |  | inactive
5 | Cc1ccccc1-c1nc(NC2CC2)c2ccccc2n1 | 1.17 µM (active) | 17.6% | 0.501 µM (active) | -19.1% | -0.286 | > 46 | > 46 |  | 3.98 µM (active) | inactive |  |  |  | 12.6 µM (active) | 11.2 µM (active) | inactive | inactive |  | inactive
6 | c1ccc(CNc2ncnc3ccc(-c4ccoc4)cc23)cc1 | > 11.4 µM | -25% |  | 11.4% | -19.6 | > 46 | > 46 | inactive |  |  |  |  |  | 14.1 µM (active) | 12.6 µM (active) | inactive | inactive |  | inactive
7 | COc1ccc(-c2nc3cnc(N(C)C)nc3n(Cc3cccs3)c2=O)cc1 | > 11.4 µM | 17.1% | 1.58 µM (active) |  |  | > 9.22 | > 46 |  |  | inactive |  |  |  | inactive | inactive | inactive | inactive |  | 
8 | O=c1c(-c2ccc(F)cc2)nc2cnc(N3CCOCC3)nc2n1CCc1ccccc1 | > 11.4 µM | 79.3% [activator] (active) | 25.1 µM (active) | 103% [activator] (active) |  | > 9.22 | > 46 | inactive |  |  |  |  |  | inactive | inactive | inactive | inactive | 0.501 µM (active) | 
9 | COc1ccccc1-c1nc(NCc2cccnc2)c2ccccc2n1 | > 11.4 µM | 10.5% | 0.794 µM (active) | -29.2% | 12.9 | > 46 | > 46 | inactive |  | inactive |  |  |  | inactive | inactive |  | inactive |  | inactive
10 | COc1ccccc1CCn1c(=O)cnc2cncnc21 | > 11.4 µM | -0.594% |  | 6.39% | -7.13 | > 9.22 | > 46 | inactive |  |  |  |  |  | 17.8 µM (active) | 25.1 µM (active) | inactive | inactive |  | inactive
11 | CN(C)Cc1ccccc1-c1nccc(N(C)Cc2ccco2)n1 | > 11.4 µM | -20% | 7.94 µM (active) | -23.2% | 0.0679 | > 46 | > 46 |  |  | inactive | 0.794 µM (active) |  |  | inactive | inactive | inactive | inactive |  | inactive
12 | COc1cccc(-c2nccc(NCc3ccccc3OC)n2)c1 | > 11.4 µM | -18.4% | 1.26 µM (active) | 11.8% | -8.4 | > 46 | > 46 | inactive | 2.51 µM (active) | inactive | 0.398 µM (active) | 5.01 µM (active) |  | 22.4 µM (active) | 14.1 µM (active) |  | inactive |  | inactive
13 | c1cncc(CNc2ncncc2-c2ccoc2)c1 | > 11.4 µM | 2.19% |  | 7.14% | -4.52 | > 46 | > 46 | inactive |  |  |  |  |  | inactive | inactive | inactive | inactive |  | inactive

Source: PubChem BioAssay (NCATS)
